Measured values published in PubChem BioAssay (NCATS).
Where “and” joins values, the source holds several entries; their conditions need not be identical. Equal entries are not always repeated. Results filed as inconclusive are left out. Calls of active or inactive are those of the source. Calls follow the shape of the dose curve; as a rule, active = well fitted curve in the direction sought with a large enough effect; inconclusive = small, poorly fitted or top-dose-only effect, or another doubt; inactive = no such curve, though single readings can be large; an effect the other way counts as inactive or inconclusive. Square brackets hold non-standard residues; d marks the D form. Peptide text beside a SMILES is read from it. pGlu = O=C1CC[C@@H](C(=O)O)N1; Thz = O=C(O)[C@@H]1CSCN1

What was measured:
[1] = biological target: Cellular tumor antigen p53 (Homo sapiens) (UniProt P04637); test: Primary qHTS for small molecule compounds that upregulate eGFP-tagged delta133p53alpha (in N-terminal) cells. (AID 2060322); details: NCI-H358 eGFP-delta133p53alpha fluorescence, 24 h; activation: hits give high values; also: nearly all actives have a fitted effect of over 75% in size; also: potency is read from the fitted curve at half-maximal effect;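 as to activation: cells pre-induced with doxycycline then dosed without doxycycline; series mostly up to about 56 µM; 0% = DMSO vehicle and 100% = reference activator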
Method in brief: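 NCI-H358 cells pre-induced 24 h with 10 ng/ml doxycycline for eGFP-delta133p53alpha, plated dox-free and exposed 24 h at 37C to titrated compounds. Fixed, Hoechst-stained; gated GFP peak intensity by laser scanning cytometry, normalized to DMSO (0%) and 57.5 uM 5-azacytidine (100%).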

[2] = biological target: Aldehyde dehydrogenase, mitochondrial (Homo sapiens) (UniProt P05091); test: qHTS for Inhibitors of the Aldehyde Dehydrogenase Family (ALDH2) Primary screen (AID 2061308);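 also: plate controls were vehicle for no effect and reference inhibitor for full effect; nearly all actives have a fitted effect of over 55% in size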
[3] = biological target: Retinaldehyde dehydrogenase 3 (Homo sapiens) (UniProt P47895); test: qHTS for Inhibitors of the Aldehyde Dehydrogenase Family (ALDH1A3) Validation screen (AID 2061312); also: % is scaled to controls: 0 for no effect and ±100 for the full control effect; nearly all actives have a fitted effect of over 45% in size
[4] = biological target: Retinaldehyde dehydrogenase 3 (Homo sapiens) (UniProt P47895); test: qHTS for Inhibitors of the Aldehyde Dehydrogenase Family (ALDH1A3) Primary screen (AID 2061315);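 also: plate controls were DMSO vehicle for no effect and reference inhibitor for full effect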
[5] = BET inhibitor-based combinations targeting novel dependencies in MECOM-rearranged (r) AML: SET-2 cell line (AID 2202231); details: SET-2 AML cells viability, CellTiter-Glo luminescence, 48 h; viability: hits give low values, concentration not given here; also: nearly all actives have a fitted effect of over 35% in size; also: potency is read from the fitted curve at half-maximal effect;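 as to viability: plate controls were DMSO treated cells for no effect and wells without cells for full effect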
Method in brief: (§1)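 A 48 hr incubation preceded viability reading by CellTiter-Glo, with 15 min room-temperature development. Dose series had 11 points; normalization used DMSO and empty wells; AUC was computed and mean-centered per line as Z-AUC.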

[6] = BET inhibitor-based combinations targeting novel dependencies in MECOM-rearranged (r) AML: OCI-AML3 cell line (AID 2202232); details: Potency: OCI-AML3 viability; also: nearly all actives have a fitted effect of over 35% in size; also: potency is read from the fitted curve at half-maximal effect
Method in brief: as §1

[7] = BET inhibitor-based combinations targeting novel dependencies in MECOM-rearranged (r) AML: MV-4-11 cell line (AID 2202233); also: nearly all actives have a fitted effect of over 45% in size; also: potency is read from the fitted curve at half-maximal effect
Method in brief: (§2)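 Each compound is tested in an 11-point concentration series against 500 seeded cells/well for 48 hr. The luminescent viability signal is normalized to DMSO and blank wells, then reduced to AUC and a cell-line-centred Z-AUC.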

[8] = BET inhibitor-based combinations targeting novel dependencies in MECOM-rearranged (r) AML: HNT-34 cell line (AID 2202234); also: nearly all actives have a fitted effect of over 35% in size; also: potency is read from the fitted curve at half-maximal effect
Method in brief: as §2

[9] = BET inhibitor-based combinations targeting novel dependencies in MECOM-rearranged (r) AML: UCSD-AML1 cell line (AID 2202235); also: nearly all actives have a fitted effect of over 40% in size; also: potency is read from the fitted curve at half-maximal effect
Method in brief: as §2

[10] = BET inhibitor-based combinations targeting novel dependencies in MECOM-rearranged (r) AML: AML-191 cell line (AID 2202236; also: potency is read from the fitted curve at half-maximal effect; nearly all actives have a fitted effect of over 35% in size)
Method in brief: as §1

[11] = BET inhibitor-based combinations targeting novel dependencies in MECOM-rearranged (r) AML: AML-194 cell line (AID 2202237; also: nearly all actives have a fitted effect of over 40% in size; also: potency is read from the fitted curve at half-maximal effect)
Method in brief: as §1

Chain of Cellular tumor antigen p53 (Homo sapiens) (P04637 whole entry, looked up): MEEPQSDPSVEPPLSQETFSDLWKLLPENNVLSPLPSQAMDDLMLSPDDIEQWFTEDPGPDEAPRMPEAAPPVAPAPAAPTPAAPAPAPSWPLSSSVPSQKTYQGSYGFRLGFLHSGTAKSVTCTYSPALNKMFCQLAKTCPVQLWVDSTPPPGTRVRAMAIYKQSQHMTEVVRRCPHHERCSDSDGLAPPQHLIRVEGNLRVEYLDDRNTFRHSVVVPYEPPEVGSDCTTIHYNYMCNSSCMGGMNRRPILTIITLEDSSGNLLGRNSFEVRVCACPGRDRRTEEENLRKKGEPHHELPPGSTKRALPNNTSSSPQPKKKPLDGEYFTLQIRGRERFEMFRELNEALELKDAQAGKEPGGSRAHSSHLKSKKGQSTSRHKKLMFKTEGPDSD

Cc1occc1C(=O)n1ccnc1
inactive: activation [1] 1.43% | Potency [2] | Potency [3] | Potency [4]

CCCCC(=O)N1c2ccccc2NC2=C(C(=O)CCC2)C1c1ccccc1Cl (stereo unspecified)
inactive: activation [1] -4.77% | Potency [2] | Potency [3] | Potency [4]

O=c1[nH]c2ccccc2n1CCN1CCN(c2cccc(C(F)(F)F)c2)CC1
inactive: activation [1] -3.34% | Potency [2] | Potency [3] | Potency [4]

CC(C)Nc1nc(Nc2ccccc2)nc(-c2ccccc2)n1
inactive: activation [1] 2.39% | Potency [2] | Potency [3] | Potency [4]

O=C(NC/C=C/CN1CCN(c2cccc(Cl)c2Cl)CC1)c1ccc(-c2ccccn2)cc1
inactive: activation [1] 6.68% | Potency [2] | Potency [3] | Potency [4]

CC(C)[N+]1(C)C2CCC1CC(OC(=O)C(CO)c1ccccc1)C2 (stereo unspecified)
inactive: activation [1] 3.82% | Potency [2] | Potency [3] | Potency [4]

CCc1cnc(N2CCC(c3nc(COc4ccc(-n5cnnn5)cc4)cs3)CC2)nc1
inactive: activation [1] 2.86% | Potency [2] | Potency [3] | Potency [4]

CC(=O)O[C@]1(C(C)=O)CC[C@H]2[C@@H]3C[C@H](C)C4=CC(=O)C=C[C@]4(C)[C@@]3(F)[C@@H](O)C[C@@]21C
inactive: activation [1] 1.91% | Potency [2] | Potency [3] | Potency [4]

O=[N+]([O-])c1cn2c(n1)OC[C@@H](OCc1ccc(-c3ccc(OC(F)(F)F)cc3)nc1)C2
inactive: activation [1] -3.34% | Potency [2] | Potency [3] | Potency [4]

O=C(O)c1ccc(S(=O)(=O)N(Cc2ccc(OC(F)(F)F)cc2)c2ncc(C(F)(F)F)cc2Cl)cc1
inactive: activation [1] -2.86% | Potency [2] | Potency [3] | Potency [4]

COc1cccc(-n2nc(C(=O)O)cc2-c2ccc(C3CCCCC3)c(Cl)c2)c1
inactive: activation [1] 1.43% | Potency [2] | Potency [3] | Potency [4]

COc1ccc2cc(-c3cc(-c4cc(Cl)cc(Cl)c4)nn3C(C)c3ccc(C(=O)NCCC(=O)O)cc3)ccc2c1 (stereo unspecified)
inactive: activation [1] 29.1% | Potency [2] | Potency [3] | Potency [4]

Cc1nc2cc(-c3cc(F)cc(C#N)c3)ccc2s1
inactive: activation [1] -1.91% | Potency [2] | Potency [3] | Potency [4]

O=C(O)[C@H](Cc1ccccc1)Oc1ccc(-c2ccccc2)cc1
inactive: activation [1] -3.34% | Potency [2] | Potency [3] | Potency [4]

COc1cc(N)c(Cl)cc1C(=O)NC[C@@H]1CCN2CCC[C@@H]12
inactive: activation [1] -3.34% | Potency [2] | Potency [3] | Potency [4]

CCCCS(=O)(=O)NC(Cc1ccc(OCCCCC2CCNCC2)cc1)C(=O)O (stereo unspecified)
inactive: activation [1] 12.9% | Potency [2] | Potency [3] | Potency [4]

O=C(c1ccc(F)cc1)C1CCN(CCn2c(=O)nc3n(c2=O)CCCC3)CC1
inactive: activation [1] -6.21% | Potency [2] | Potency [3] | Potency [4]

CO[C@H]1C=CO[C@@]2(C)Oc3c(C)c(O)c4c(O)c(c5c(c4c3C2=O)NC2(CCN(CC(C)C)CC2)N=5)=NC(=O)C(C)=CC=C[C@H](C)[C@H](O)[C@@H](C)[C@@H](O)[C@@H](C)[C@H](OC(C)=O)[C@H]1C
inactive: activation [1] 0.549% | Potency [2] | Potency [3] | Potency [4]

O=C1CC[C@@H](C(=O)N2CSC[C@H]2C(=O)O)N1 ([pGlu]-[Thz]-OH)
inactive: activation [1] 1.43% | Potency [2] | Potency [3] | Potency [4]

CC(Cc1cc2c(c(C(N)=O)c1)N(CCCO)CC2)NCCOc1ccccc1OCC(F)(F)F (stereo unspecified)
inactive: activation [1] 5.25% | Potency [2] | Potency [3] | Potency [4]

CC(C)(C)c1ccc(CNC(=S)NCc2ccc(NS(C)(=O)=O)c(F)c2)cc1
inactive: activation [1] -6.68% | Potency [2] | Potency [3] | Potency [4]

CN(C)CCCOc1nn(Cc2ccccc2)c2ccccc12
inactive: activation [1] 8.47% and -14.3% | Potency [2] | Potency [3] | Potency [4]

CCC(COC)n1nnc2c(Nc3ccc(OC)cc3C)nc(C)cc21 (stereo unspecified)
inactive: activation [1] -5.25% | Potency [2] | Potency [3] | Potency [4]

CNc1cc(OC)c(C(=O)N[C@@H]2CCN(Cc3ccccc3)[C@@H]2C)cc1Cl
inactive: activation [1] 12.4% | Potency [2] | Potency [3] | Potency [4]

O=C(Nc1ccc(S(=O)(=O)Nc2ccccc2Cl)c(Cl)c1)c1ccccn1
inactive: activation [1] 15.8% | Potency [2] | Potency [3] | Potency [4]

N[C@@H]1c2cccnc2[C@H](OC(=O)N2CCC(n3c(=O)[nH]c4ncccc43)CC2)CC[C@H]1c1cccc(F)c1F
inactive: activation [1] -10.5% | Potency [2] | Potency [3] | Potency [4]

CCN(CC)C(=O)C(c1ccccc1)N1CCN(c2ccc(NC(=O)c3ccccc3-c3cccnc3)cc2F)CC1 (stereo unspecified)
inactive: activation [1] -6.21% | Potency [2] | Potency [3] | Potency [4]

O=C(NCCCN1CCOCC1)c1cnn2c(-c3ccccc3)cc(-c3ccccc3)nc12
inactive: activation [1] -6.68% | Potency [2] | Potency [3] | Potency [4]

Nc1ncnc2c1c(-c1cnc3[nH]ccc3c1)nn2C1CCCC1
inactive: Potency [2] | Potency [3] | Potency [4]
active: Potency [1] 26.9 µM | Potency [5] 3.72 µM | Potency [6] 4.17 µM | Potency [7] 1.66 µM | Potency [8] 0.417 µM | Potency [9] 0.372 µM | Potency [10] 2.95 µM | Potency [11] 1.86 µM

Cc1noc2c1-c1ccccc1C(c1ccc(Cl)cc1)=N[C@H]2CC(N)=O
inactive: activation [1] 32.4% | Potency [2] | Potency [3] | Potency [4]
active: Potency [5] 2.35 µM | Potency [6] 1.32 µM | Potency [7] 0.525 µM | Potency [8] 1.48 µM

COc1ccc2c(OCc3nnc4ccc(-c5ccccc5)nn34)ccnc2c1
inactive: activation [1] -0.776% and -8.11% | Potency [2] | Potency [3] | Potency [4] | viability [5] 116% | Potency [6] | Potency [7] | Potency [8] | Potency [9] | Potency [11]
